Screening results deposited in PubChem BioAssay by The Scripps Research Institute Molecular Screening Center.
The list is not random: actives were taken first. Their share in the collection is about 3.5%.
TEAD-YAP inh: TEAD-YAP interaction inhibition | HEK-TIYL cells, TEAD-Gal4/YAP UAS-luciferase luminescence | AID 1259422 | inhibition, % at 9.12 µM | 1.4% of 640,000 active; in the data active = inhibition above about 32%;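 note: 0% = median of test compound wells and 100% = reference inhibitor wells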
MITF inh: blocks human microphthalmia-associated transcription factor. O75030. AlphaScreen MITF homodimerization, bead proximity signal. inhibition, % at 2.6 µM. 0.91% of 650,000 active. AID 1259374; in the data active = inhibition above about 50%;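 note: 0% = vehicle wells with protein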
Target sequence (O75030 whole entry, looked up): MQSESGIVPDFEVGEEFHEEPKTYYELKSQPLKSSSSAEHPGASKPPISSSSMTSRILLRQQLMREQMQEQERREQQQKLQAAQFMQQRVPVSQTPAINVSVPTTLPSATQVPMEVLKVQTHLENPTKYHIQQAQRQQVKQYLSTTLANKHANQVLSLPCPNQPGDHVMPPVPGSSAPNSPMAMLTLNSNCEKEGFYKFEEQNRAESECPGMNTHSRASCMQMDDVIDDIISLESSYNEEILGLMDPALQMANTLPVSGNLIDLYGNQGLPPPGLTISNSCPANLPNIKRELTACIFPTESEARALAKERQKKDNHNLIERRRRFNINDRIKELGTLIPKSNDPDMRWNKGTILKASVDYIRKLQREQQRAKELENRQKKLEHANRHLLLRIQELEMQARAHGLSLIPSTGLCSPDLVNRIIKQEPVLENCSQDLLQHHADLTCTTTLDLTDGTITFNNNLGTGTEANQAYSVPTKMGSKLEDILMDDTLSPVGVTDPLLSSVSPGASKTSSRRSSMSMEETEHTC
FBW7 act: human FBW7 E3 ligase activation, primary screen. AlphaScreen FBW7–phospho-cyclin E peptide binding, activator screen. Q969H0. normalized activity (activation), % at 26.1 µM. 0.13% of 650,000 active. AID 1259310; in the data active = normalized activity above about 1.9%;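 note: purified mutant Fbw7 with reduced substrate affinity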
GPR151 activ: activates the human receptor GPR151; AID 1508602; PathHunter beta-arrestin GPR151 cells, luminescence; activation, % at 11.2 µM; Q8TDV0; 1% of 650,000 active; in the data active = activation above about 4.9%;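 note: 0% = median of compound wells and 100% = cells with positive control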
MITF confirm: human MITF inhibition, confirmation | inhibition, % at 2.6 µM | AlphaScreen MITF homodimerization, biotin/His-MITF beads | shares compounds with MITF inh | 16% of 4,700 active;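 active = inhibition above a cutoff derived from the DMSO control wells, cut at about 28% in these data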;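 note: 0% = MITF dimer wells with DMSO only; inhibitors lower the bead chemiluminescence by keeping MITF from dimerizing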
AS interf DR: counter-screen: compounds optically interfering with AlphaScreen | shares compounds with MITF inh | AlphaScreen optical interference counterscreen, cell-free | IC50, µM | 6% of 480 active | AID 1259373; call rule not given here
AS interf ctr: optically interferes with AlphaScreen signal; shares compounds with MITF inh; LysRS AlphaScreen counterscreen, signal interference, triplicate; inhibition, % at 2.6 µM; 7.6% of 4,700 active; AID 1259376;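 active = inhibition above a cutoff derived from the DMSO control wells, cut at about 30% in these data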
Active calls of the source: *; · = no result shown; ! = not confirmed by another sample.

SMILES	TEAD-YAP inh	MITF inh	FBW7 act	GPR151 activ	MITF confirm	AS interf ctr	others
CN(C)CCS(=O)c1cc(-c2cn[nH]c2)ccc1NC(=O)[C@@H]1Cc2cc(F)ccc2CN1 (stereo partly drawn)	0.7	74.9*!	1.9*!	-0.1	68.4*	7.7	AS interf DR=>6.48
N#Cc1c(N)nc(SCC(N)=O)c(C#N)c1-c1ccccc1Cl	-11.7	84.9*	0.2	2.3	2.6	4.7
Clc1cc(Br)ccc1OCCOCCN1CCNCC1	1.5	53.9*	-0.1	-1.1	-7.5	-3.3
O=C1N[C@@H](CSCc2ccccc2)C(=O)N2CCN(C(=O)NCc3ccccc3)C[C@H]12	11.0	80.3*	0.1	-1.0	73.3*	-14.0	AS interf DR=>6.48
Cc1ccc(S(=O)(=O)N2CCN(Cc3ccccc3Cl)CC2)cc1	-13.9	57.4*	-0.1	3.4	-4.0	-7.2
O=C(NCc1ccco1)/C(=C/c1ccc(Cl)cc1)NC(=O)c1ccccc1	5.3	2.8	0.1	0.2	·	·
COc1ccc(OC)c(CN2CCN(C(=O)C(c3ccccc3)c3ccccc3)CC2)c1	-3.4	51.8*	-0.1	-1.0	-24.7	11.6
COc1ccc(CN2CCN(C(=O)c3ccncc3)CC2)cc1	-1.4	74.9*	-0.4	1.8	3.7	16.3
Cc1cc2c(o1)c1cnn(CC(=O)NC(C)C)c(=O)c1n2C	-2.2	-11.7	-0.1	0.9	·	·
COCCCNCCOc1ccc(OCc2ccccc2)cc1	-22.0	46.5	0.4	-2.4	·	·
CC1=NN(C(N)=S)C(=O)C1N=Nc1ccccc1C (stereo not drawn)	-15.2	8.9	-0.6	-5.0	·	·
CCc1ccc(NC(=O)CSC2=C(C#N)C(c3cccs3)C(C(=O)Nc3ccccc3)=C(C)N2)cc1 (stereo not drawn)	11.0	57.0*	0.1	-0.5	3.2	1.8
Cc1ccc(NC(=O)c2scc3c2CCCC3)cc1	29.7	-0.4	0.1	-2.6	·	·
FC(F)(F)c1ccccc1CN1CCN(C2C3CC4CC(C3)CC2C4)CC1 (stereo not drawn)	-1.7	75.8*	0.0	-0.2	15.0	10.5
OC(CNC1CC1)COCc1ccccc1F (stereo not drawn)	1.4	59.4*	0.1	-0.8	8.2	-10.8
Clc1ccc(-c2[nH]ncc2CNCc2cccnc2)cc1	4.3	58.3*	0.3	0.8	-8.8	-5.1
CC1Cn2cc(-c3ccc([N+](=O)[O-])cc3)nc2S1 (stereo not drawn)	-48.4	10.1	-0.1	0.7	·	·
C=C1C(C(=O)NCc2ccco2)C1C(=O)NCc1ccco1 (stereo not drawn)	-0.1	63.2*	-0.2	-0.3	67.2*	12.8	AS interf DR=>7.72
CC(C)(C)c1ccccc1OCCCNCCO	13.4	7.1	-0.3	-0.7	·	·
O=C(COC(=O)c1cccc(OC(F)F)c1)Nc1ccc([N+](=O)[O-])cc1C(F)(F)F	-0.8	17.6	0.5	-0.5	·	·
c1ccc(OCCN2CCOCC2)cc1	2.5	54.1*	-0.1	-1.8	-0.1	9.6
CCCCC(CCCC)(Nc1ccc(F)c(F)c1)C(=O)NNc1ccccc1	3.4	60.9*	-0.1	-0.7	-3.3	0.1
Cc1ccc(-c2cnc(NCc3cccc([N+](=O)[O-])c3)n2C)cc1	6.9	65.0*	0.0	-0.1	-2.3	-2.3
O=S(=O)(c1ccccc1)N1CCN(Cc2ccccc2)CC1	3.3	12.0	0.0	-0.1	·	·
O=C(CC1C(=O)NCCN1C/C=C/c1ccccc1)NCCCn1cccn1 (stereo not drawn)	-5.4	-1.2	-0.1	0.0	·	·
SMILES	TEAD-YAP inh	MITF inh	FBW7 act	GPR151 activ	MITF confirm	AS interf ctr	others
CCc1ccc(S(=O)(=O)N(C(C)=O)c2ccc3oc(C)c(C(=O)OC)c3c2)cc1	48.8*	1.3	0.0	0.9	·	·
O=C(Cc1c(F)cccc1Cl)n1nnc2ccccc21	9.7	-0.2	0.1	1.9	·	·
COc1ccc(CNC(=O)CSc2nc3cc4c(cc3cc2C#N)OCO4)cc1	-2.4	0.7	0.0	0.5	·	·
CCc1ccccc1N(CC(=O)NC1CCCCC1)C(=O)CNC(=O)c1cccs1	7.0	7.6	0.1	0.3	·	·
CCOC(=O)c1ccc(CN(Cc2ccc(OC)cc2)S(=O)(=O)c2ccc(F)cc2)cc1	-6.3	-5.8	0.1	-1.4	·	·
c1ccc(-c2ccccc2OCCOCCN2CCNCC2)cc1	9.3	75.5*	0.0	2.8	8.1	-3.3
CCOC(=O)C1=C(C)N=c2s/c(=C/c3cccs3)c(=O)n2C1c1cccs1 (stereo not drawn)	-10.4	-8.1	0.0	-1.3	·	·
COCCNCCCOc1ccc(C(C)(C)c2ccccc2)cc1	10.2	84.9*	0.2	-1.1	1.9	7.2
Cc1cc(OCCCN2CCN(C)CC2)cc(C(C)C)c1	-1.2	69.9*	0.2	0.1	11.2	22.9
COc1ccccc1N1CCN(CCCOc2ccc(F)cc2)CC1	9.2	59.9*	0.2	1.2	7.4	11.7
Cc1cc(C)c(C)c(OCCOCCNC(C)(C)C)c1	6.3	63.5*	-0.1	0.7	-11.8	-7.2
COC(=O)C(=O)Nc1nnc(C2CCCC2)s1	1.9	78.7*	-0.2	-0.8	9.1	13.1
Cc1ccc(C)c(NC(=O)CNCC(C)(C)CN(C)C)c1	-2.8	73.6*	-0.3	-0.4	-2.7	-1.1
CN(C)CCNc1nc(-c2ccccc2)nc2ccccc12	-14.4	-1.6	-0.1	-0.4	·	·
COc1ccc(CN2CCN(Cc3ccc(SC)cc3)CC2)cc1OCc1ccccc1	18.4	55.3*	-0.2	-0.3	3.2	10.9
CCOC(=O)c1c(NC(=O)CSc2nnc(CNC(=O)c3cc(OC)cc(OC)c3)n2CCc2ccccc2)sc2c1CCCC2	5.5	-5.7	-0.1	0.7	·	·
Cn1cc(Cl)c(C(=O)Nc2ccc(Cl)cn2)n1	-57.9	0.6	0.1	-4.1	·	·
COc1ccc2ccccc2c1CN1CCN(C(=O)c2ccncc2)CC1	-11.0	64.6*	0.0	-0.8	-4.8	-3.9
COc1ccc(CCNC(=O)C(=O)Nc2cccc(Cl)c2)cc1OC	-4.0	4.5	-0.1	-0.1	·	·
CCOC(=O)N1CCN(Cc2cccc3ccccc23)CC1	-0.3	-21.0	0.6	0.0	·	·
CNCCCOc1ccc(C)cc1OC	-4.3	51.8*	0.1	2.1	-1.9	2.0
CC(NCCN(C)C)C(=O)Nc1ccc2c(c1)OCO2 (stereo not drawn)	3.3	73.3*	-0.3	0.2	2.6	2.4
CCC(C)NCCOc1ccc(Br)cc1 (stereo not drawn)	3.6	75.7*	-0.1	-0.7	-13.9	0.6
COc1ccc(C(=O)Nc2sc(C)c(C)c2C#N)cc1[N+](=O)[O-]	5.8	74.3*	0.1	-1.1	-5.8	-5.8
COc1ccc(C(=O)CC(=O)c2ccccc2O)cc1	-49.6	-2.0	-0.1	-1.9	·	·
